# In PubChem BioAssay (NCI):
# About 83,000 compounds went through this panel and 20% of them were active in at least one assay; those are over-represented in the sample as a whole.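 Testing used 96-well plates and a 48-hour single-concentration exposure. Example: -40 means 40% of the starting cells died.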 A number with no mark means an inactive call. Activity calls are given as the source filed them. The calls were made as follows: active = growth percent below 10; inactive = the rest.
# Test system: NCI/ADR-RES ovarian
# Assay: NCI-60 one-dose screen, 48 h (100 = growth as untreated, 0 = no growth, -100 = all killed)
# Settings: 10 µM unless noted
row,SMILES,growth
1,COc1ccc(/C=C/C(=O)c2ccc(NC(=O)CSc3nnc(-c4ccc5nc(-c6ccc(Cl)cc6)[nH]c5c4)o3)cc2)cc1,107%
2,CC(=O)Nc1cc(F)cc(-c2ccc3[nH]cc(-c4ccccc4)c3n2)c1,33.5%
3,C=CCSc1ccc2c(c1)C(N1CCNCC1)=Nc1ccccc1O2,87.9% [8.25 µM]
4,Fc1ccc(-c2nc(C(Cl)Cl)nc3cc(-c4ccccc4)nn23)cc1,17.8%
5,C/C(=C(/c1ccc(Cl)cc1)c1ccc(OCCN)cc1)c1ccc(C)cc1,111%

# Test system: T-47D breast
# Assay: as above
# Settings: 10 µM unless noted
row,SMILES,growth
1,O=c1[nH]c2ccc(Cl)cc2cc1CSc1ccccc1Nc1nccc(-c2ccc(Cl)cc2)n1,84.8%
2,CC(C)(C)OC(=O)N1C(=O)c2c(c3c4ccccc4[nH]c3c3ccc4ccccc4c23)C1=O,32.6%
3,CNC(=O)c1cc(-c2ccc(NC(=O)Nc3ccc(N4CCN(C)CC4)c(C(F)(F)F)c3)cc2)nc2cccnc12,-18.8% (active)
4,C/C(=N/NC(N)=S)c1ccc(Nc2nc(SCC(C)C)nc(-c3ccc(F)cc3)c2C#N)cc1,21.6%
5,CCCCN1C(=O)/C(=c2\sc3n(c2=O)C2C(NN=3)N(CC)C(=O)N2CC)c2cc(Cl)ccc21 (stereo unspecified),75%
6,COc1cc(-c2nc3ccc(-c4nnc(SCC(=O)Nc5ccc(C(C)=O)cc5)o4)cc3[nH]2)cc(OC)c1OC,103%
7,N#Cc1c(-c2ccc(Cl)cc2)nc(SCc2ccc(F)cc2)nc1N1CCNCC1,71.3%
8,Cn1cc(-c2cc(N)n3nc(-c4cn(C)c5ccc(Br)cc45)cc3n2)c2cc(Br)ccc21,101%
9,Cc1cc(C(=O)Nc2sc3c(c2C(N)=O)CCC(=O)C3)ccc1OCCN1CCCCC1,89.4%
10,NS(=O)(=O)c1ccc(Nc2nc(SCC(=O)c3ccc(Cl)cc3)nc3ccccc23)cc1,77.6%
11,CC(C)(C)Nc1nc2c(OCCc3ccccc3)cccn2c1-c1ccc(O)cc1,35.9%
12,CCOc1ccc2nc(NC(=O)c3ccc(C(F)(F)F)cc3)sc2c1,97.7%
13,N#Cc1c(-c2ccc(Cl)cc2)nc(SCc2ccc([N+](=O)[O-])cc2)nc1N1CCNCC1,-9.43% (active)
14,Cc1cccc(/C=C/c2nn3c(-c4ccco4)nnc3s2)c1,89.2%
15,Cc1sc2c(c1C)c(=O)nc1c(-c3nc(-c4ccc(F)cc4)no3)n[nH]n12,95.5%
16,C[C@@H]1CN(c2ccc3ncc(C#Cc4cncc(C(=O)Nc5ccc(CN6CCN(C)CC6)c(C(F)(F)F)c5)c4)n3n2)C[C@H](C)O1,15%

row,SMILES,growth
1,Nc1c(C(=O)Nc2ccc(Cl)cc2)sc2nc(-c3cnccn3)cc(-c3cccs3)c12,96.7%
2,O=c1[nH]c2ccccc2cc1CSc1ccccc1Nc1nccc(-c2ccc(C(F)(F)F)cc2)n1,66.7%
3,Cc1c(Nc2nnc(SCC(=O)Nc3sc4c(c3C#N)CCCC4)s2)c(=O)n(-c2ccccc2)n1C,97.3%
4,CS(=O)(=O)c1ccc(-c2nc3ccccn3c2C=Nc2ccc(Cl)cc2)cc1,65.4%
5,N[C@@H](Cc1cn(-c2c3ccccc3nc3ccccc23)nn1)C(=O)O,96.2%
6,CC(C)(C)Nc1nc2c(OCCc3ccccc3)cccn2c1-c1cccc(F)c1,5.21% (active)
7,CCN1C(=S)N(c2ccccc2)C2NC(=O)N(/N=C/C=C/c3ccccc3OC)C21 (stereo unspecified),93.3%
8,CCOC(=O)c1csc(NC(=O)CSc2nc3sc4c(c3c(=O)n2-c2ccc(Cl)cc2)CCCC4)n1,87%
9,Cc1ccc(CNS(=O)(=O)/N=C2\NC(=O)NC2=C(Cl)Cl)cc1,48.7%
10,CO/N=C1\CCc2c(sc(NC(=O)c3cccc(C(F)(F)F)c3)c2C(N)=O)C1,-18.5% (active)
11,O=C(CSc1nc2sc3c(c2c(=O)n1-c1ccc(Cl)cc1)CCCC3)N/N=C/c1ccc(F)cc1,109%
12,CN1CCN(Cc2ccc(NC(=O)c3cncc(C#Cc4cnc5[nH]ncc5c4)c3)cc2C(F)(F)F)CC1,40.7%
13,CC(C)(C)Nc1nc2c(OCCc3ccccc3)cccn2c1-c1ccc(Cl)cc1,8.79% (active)
14,N#Cc1c(-c2ccc(Cl)cc2)nc(SCc2ccccc2)nc1N1CCNCC1,65.6%
15,COc1ccc(/C=C/C(=O)c2ccc(NC(=O)CSc3nnc(-c4ccc5nc(-c6ccc(Cl)cc6)[nH]c5c4)o3)cc2)cc1,78%
